From PubChem BioAssay AID1845225 (National Center for Advancing Translational Sciences (NCATS), 2023)
Records with an inconclusive call do not appear. Active and inactive are the calls of the source. Calls come from the whole dose curve; as a rule, active = well fitted curve in the direction sought with a large enough effect; inconclusive = small, poorly fitted or top-dose-only effect, or effect the other way, or another doubt; inactive = no such curve, though single readings can be large or run the other way.

Assay: Confirmatory redox qHTS assay for identification of artifact compounds.
Settings: Amplex Red/HRP redox cycling with DTT, fluorescence; series mostly up to 39 µM
Outline: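 Amplex Red (25 uM final) and HRP (250 mU/mL final) in HBSS, compound 15 min, then 250 uM DTT final 30 min, room temperature, dark; fluorescence 525/598 nm, normalized to DMSO and 10 uM DA3003, Hill fitted.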

outcome, inactive:
C=C[C@@]1(C)C[C@H](OC(=O)CSC(C)(C)CNC(=O)[C@@H](N)C(C)C)[C@@]2(C)C(C)CC[C@@]3(CCC(=O)[C@@H]32)[C@H](C)[C@H]1O (stereo not given in full)
COC(=O)c1c(SC)nc2ccccc2c1OCc1ccc(Br)cc1
Cc1cccc(N2CCN(CCCNC(=O)c3nnc(Cc4c(F)cccc4Cl)o3)CC2C)c1 (stereo not given)
O=C1CCc2cc(S(=O)(=O)Nc3cccc(F)c3)ccc2N1
CCCCCCOc1ccc(CC(=O)O)cc1
Cc1ccc(Cl)cc1N1C(=O)N(Cc2ccc(C#N)cc2)c2ccccc2S1(=O)=O
CCOC(=O)c1c(C)[nH]c(CCC(=O)NCCCN2CCN(c3ccc(F)cc3)CC2)c1C
CC(NC(=O)CSc1nc(-c2ccccc2F)nc2cc(=O)[nH]n12)c1nc2ccccc2n1C (stereo not given)
O=C(Nc1cccc(Br)c1)N1CCC(CN2CCCCC2)CC1
Cc1ccc(C)c(C(=O)N2CCC(c3nc4c(nnn4Cc4ccccc4)c(=O)[nH]3)CC2)c1
COc1ccc(S(=O)(=O)N(CCc2ccccc2)CC(=O)Nc2cc(Cl)ccc2C)cc1
CN1C(CC(=O)c2ccccc2)CCCC1CC(O)c1ccccc1 (stereo not given)
CC(N)(C(=O)O)c1ccc(S(=O)(=O)O)cc1 (stereo not given)
Cc1cccc(C)c1NC(=O)CCSCCc1ccccn1
CCOc1ccc2nc(N3CCC(C(=O)Nc4ccc(Br)cc4F)CC3)sc2c1
Cc1ccc(-n2ncc(C(=O)N3CCN(c4ccccn4)CC3)c2C2CCN(C(=O)OC(C)(C)C)CC2)cc1C
CCCCN1C(=O)c2[nH]nc(-c3ccccc3O)c2C1c1ccc(C(C)(C)C)cc1 (stereo not given)
CC1(C)S[C@@H]2[C@H](NC(=O)C3(N)CCCCC3)C(=O)N2[C@H]1C(=O)O
CN1C(C(=O)Nc2ccc(F)cc2F)=CC(c2cccs2)=NS1(=O)=O
COc1ccc(Cn2c(C(=O)O)c(CNC3CCCC3)c3ccc(C)cc32)cc1
O=C(CSc1nc(-c2ccccc2)[nH]c1-c1ccc(F)cc1)NC1CCCC1
O=S(=O)(c1cc(Br)c(Br)s1)N1CCN(c2ccccc2)CC1
COc1ccc(OC)c(NC(=O)Cn2c(=O)n(CC3CCCO3)c(=O)c3cc(OC)c(OC)cc32)c1 (stereo not given)
COc1cc(O)c(C(CC(=O)N2CCCCC2)c2ccc(C)cc2)c(OC)c1 (stereo not given)
O=C(Nc1onc2c1CCCC2)c1ccc(Cl)cc1
Nc1ccc(F)cc1F
O=C(NCCSc1c(-c2ccc(Br)cc2)[nH]c2ccccc12)c1ccc(S(=O)(=O)N2CCOCC2)cc1
COc1cccc(CNC(=O)C2Cc3cc(S(=O)(=O)N4CCCCCC4)ccc3N2C(C)=O)c1 (stereo not given)
COc1cc2nc(N3CCCCC3)nc(NC(C)C)c2cc1OC
O=C(Nc1nnc(-c2ccccc2)s1)c1ccc(S(=O)(=O)N2CCCC2)cc1
CC(C)=CCC/C(C)=C/C=O
Cc1ccccc1S(=O)(=O)Nc1cnccc1C(=O)Nc1nc(-c2ccccc2)cs1
O=C(NCCc1csc(-c2cccc(F)c2)n1)C(=O)Nc1cc(F)ccc1F
O=C(CCC(=O)N1CCSc2ccccc21)Nc1ccc(Cl)cc1
COc1cc2c(NC3CCN(C(C)C)CC3)nc(N3CCCN(C)CC3)nc2cc1OCCOCCN(C)C
Cc1ccc(C)c(NC(=O)CC2NCCNC2=O)c1 (stereo not given)
CCOc1ccc(C(=O)c2cn(CC(=O)Nc3cc(OC)ccc3OC)c3cc(OC)c(OC)cc3c2=O)cc1
COc1ccc(CCNC(=O)c2cc3c(-c4ccc(OC)c(OC)c4)nn(C)c3s2)cc1OC
COc1ccc(C(=O)O)cc1Nc1nc2ccc(C)cc2n2cnnc12
COc1ccccc1NC(=O)CSc1nnc(NC(=O)NC2CCCCC2)s1
